# An excerpt weighted towards active compounds, which were near 10% of everything screened.
# hNpr1 antagonist: Natriuretic polypeptide receptor (hNpr1) antagonism - Primary qHTS. Atrial natriuretic peptide receptor 1 (Homo sapiens), P16066. HEK293 hNpr1 GloSensor cGMP, ANP-stimulated luminescence. Potency, µM (series often up to 46.3 µM), hits mostly inhibitors. actives 1.6% (n = 76,000); calls by dose curve; also: nearly all actives have a fitted effect of over 60% in size
#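 HEK293 cells stably expressing human Npr1 and cGMP GloSensor pGS-40F, loaded 2 h with 2% GloSensor reagent, given compound 30 min at room temperature. Luminescence read before and 20 min after 0.1 nM hNppA.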
# FLuc inh: Firefly luciferase inhibition profiling of diverse chemical library using quantitative high-throughput screening. Luciferin 4-monooxygenase (Photinus pyralis), P08659. purified P. pyralis luciferase, luminescence, biochemical. Potency, µM (series often up to 115 µM), most hits filed as inhibitors. actives 2.5% (n = 76,000); also: nearly all actives have a fitted effect of over 65% in size
#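 Cell-free enzyme assay, 10nM P. pyralis luciferase, luciferin and ATP each at 10uM. Inhibition profiled over a 6-point titration, read as luminescence.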
# HEK293 tox: Cytotoxic Profiling in HEK 293 Cell Line of Diverse Libraries Using Quantitative High-Throughput Screening; HEK 293 viability, ATP luminescence (CellTiter-Glo), 48-72 h; Potency, µM (series often up to 115 µM), usual class: inhibitors; actives 6.6% (n = 94,000); AID 1345083, 2018; also: nearly all actives have a fitted effect of over 60% in size
#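 HEK 293 cells at 250 cells/well were exposed to compounds by pintool transfer for 48 or 72 hr at 37 degree Celsius, 5% CO2. Viability was read as ATP-coupled luminescence with CellTiter-Glo after 10 min at room temperature.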
# GPT2 inh: Primary qHTS assay for inhibitors of Glutamate pyruvate transaminase 2 (GPT2); Alanine aminotransferase 2 (Homo sapiens), Q8TD30; Recombinant GPT2, coupled pyruvate oxidase/HRP Amplex Red fluorescence; Potency, µM (doses to about 57.7 µM), usual class: inhibitors; actives 0.25% (n = 100,000); also: nearly all actives have a fitted effect of over 60% in size
#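 Inhibition is scored from Amplex Red fluorescence generated when pyruvate oxidase and HRP act on pyruvate released by GPT2. Reactions contain 10ng/uL enzyme, 250uM a-KG and 2mM L-alanine and run 30 min at room temperature.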
# NIH3T3 tox: Cytotoxic Profiling in NIH 3T3 Cell Line of Diverse Libraries Using Quantitative High-Throughput Screening. NIH 3T3 viability, CellTiter-Glo ATP luminescence, 48-72 h. actives 4.3% (n = 94,000). AID 1345082, 2018. Potency, µM (titrated, usually from 96.7 µM), usual class: inhibitors; also: nearly all actives have a fitted effect of over 55% in size
#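 NIH 3T3 cells at 400 cells/well received 23 nL of compound by pintool and were incubated 48 or 72 h at 37 °C. Viability was read as ATP-coupled CellTiter-Glo luminescence.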
# Hits are given with their value; 0 = inactive; ? = inconclusive; - = no result shown; [ ] = another dose, or the depositor's remark. Unless noted, calls follow the shape of the dose curve; as a rule, active = well fitted curve in the direction sought with a large enough effect; inconclusive = small, poorly fitted or top-dose-only effect, or another doubt; inactive = no such curve, though single readings can be large; an effect the other way counts as inactive or inconclusive.
SMILES,hNpr1 antagonist,FLuc inh,HEK293 tox,GPT2 inh,NIH3T3 tox
O=C(Nc1cccc(C(F)(F)F)c1)c1cc(-c2ccc[nH]2)n[nH]1,0,?,0,0,0
CCC(CC)C(=O)NC[C@@H]1C=C(C)[C@H](Cc2nc3ccccc3n2C)C[C@H]1C(C)C,?,0,32µM,0,35µM
COc1ccccc1N1CCN(C(=O)C(C)[C@@H]2CCc3c(C)cc(OCCN4CCOCC4)c(C)c3C2)CC1 (stereo partly specified),?,0,22µM,0,?
CCc1ccc(C2CC(C(=O)NCc3ccco3)CN(C(=O)c3ccc(F)cc3)C2)cc1 (stereo unspecified),0,0,?,0,?
c1ccc2sc([C@H]3CCN(CC4CCCCC4)C3)nc2c1,0,0,?,0,?
COc1ccc(C(=O)N2CCC3(CC2)C(=NC2CCCCC2)NC(=O)N3c2cccc(OC)c2)cc1,-,-,0,?,28µM
O=C1Nc2ccc(-c3ccsc3)cc2C(=O)N2C[C@@H](NS(=O)(=O)c3ccc(F)cc3)C[C@@H]12,0,0,0,0,0
CN(C)CC(C)(C)NC(=O)c1csc2nc(-c3cccc(C(F)(F)F)c3)cn12,0,0,44.7µM,0[11.5 µM],?
CCc1ccc(NC(=O)Cn2c(N3CCC(C)CC3)nc(C)cc2=O)cc1,?,0,44.7µM,0,?
CCOc1cc(=O)n2c(c1C(=O)Nc1ccc3c(c1)OCO3)CCCC2,0,40µM,?,0,?
COCCOCC(=O)N1CCCCCCNC(=O)[C@@H]2C[C@@H](c3nc(-c4cccnc4)no3)C[C@@H]21,0,0,0,0,0
COc1ccc(C(=O)N2CCC(N3C(=O)c4c(c(C)nn4-c4ccccc4)C3C3CC3)C2)cc1 (stereo unspecified),-,-,45µM,-,?
Cn1ncc2c(C(=O)NCC3CC3)cc(-c3ccc(Cl)cc3Cl)nc21,-,-,?,0,?
COc1cccc(-c2cc(C(=O)NCC#N)c3cnn(C)c3n2)c1,-,-,?,-,39.8µM
Cc1ccc(-c2ccc3nnc(CNC(=O)COc4ccccc4)n3n2)cc1C,0,0,?,0,0
COCc1ccc2c(c1)c(OC(C)(C)C(=O)Nc1ccccn1)nn2CCC(C)C,0,0,89.1µM,0,44.7µM
COc1ccccc1C(=O)N1CCC2(CC1)COc1ccccc1C(=O)N2,0,0,0,?,0
O[C@H]1[C@H](NCc2ccc(OC(F)(F)F)cc2)[C@H]2CO[C@H](O2)[C@@H]1N1CCC(Cc2ccccc2)CC1,?,0,45µM,0,?
CN1c2cc(C(=O)Nc3ccc(F)cc3)ccc2C(=O)N2CCCCCC21 (stereo unspecified),0,25.1µM,?,0,?
COc1ccc(CN2C=C(C(=O)OCc3noc(-c4ccc(C#N)cc4)n3)C(C)=NS2(=O)=O)cc1,?,0,?,0,?
O=C(NCCN1CCCC1)c1ccc(-c2ccc(N3CCSCC3)nc2)cc1,0,14.1µM,?,0,?
COc1ccc(-c2nnc(C[C@@H]3C[C@@H](C(C)C)[C@H](CO)C=C3C)o2)cc1,0,0,40µM,0,?
COC(=O)CNC(=O)c1nc(-c2cccnc2)c2ccccn12,0,0,0,0,0
O=C(Nc1ccc(C2(C(=O)N3CCN(c4ccccn4)CC3)CCC2)cc1)C1CC1,0,0,?,0,0
COCC(=O)NC[C@H]1OC[C@@H](NC(C)C)[C@@H]1O,0,0,0,0,0
SMILES,hNpr1 antagonist,FLuc inh,HEK293 tox,GPT2 inh,NIH3T3 tox
O=C(NCCC1CCN(C(=O)Nc2cc(F)cc(F)c2)CC1)c1ccccc1,0,28.2µM,?,0,0
O=C(c1cc(-c2cccc(C(F)(F)F)c2)c2cccn2n1)N1CCCC1,-,-,45µM,0,?
COc1ccc(OC)c(NC(=O)N2C[C@@H](F)C[C@H]2C(=O)N2CCCCC2)c1,0,0,0,0,11µM
CCN1CCN(CCNC(=O)c2cc(-c3ccc(Cl)cc3)cn2C)CC1,0,0,25µM,0,?
COc1ncc(-c2ccc3ncn(-c4ccc(F)cc4F)c(=O)c3n2)cn1,0,0,89µM,0,?
COc1ccc(CN2C(=O)COC[C@@H]2[C@H](O)c2ccc(NC(=O)c3ccc(C(C)(C)C)cc3)cc2)cc1,0,14µM,28µM,0,22µM

# Bioassay records: PubChem BioAssay, National Center for Advancing Translational Sciences (NCATS)
